# Tests used:
# Assay in all cases: DAPPL (digital affinity profiling via proximity ligation, sequencing); 10 mM Tris-HCl pH 7.5, 50 mM NaCl, 1 mM DTT, 4% glycerol, room temperature, 30 min; GST-TFs on glutathione beads, 16-mer random dsDNA library, 0.1% formaldehyde crosslink after washing; high values mean tight binding
# FLI1 = target: T1, FLI1 (Homo sapiens, UniProt Q01543 1-452); settings: protein: recombinant; tags: N-terminal GST; dsDNA, one strand shown
# T1 sequence: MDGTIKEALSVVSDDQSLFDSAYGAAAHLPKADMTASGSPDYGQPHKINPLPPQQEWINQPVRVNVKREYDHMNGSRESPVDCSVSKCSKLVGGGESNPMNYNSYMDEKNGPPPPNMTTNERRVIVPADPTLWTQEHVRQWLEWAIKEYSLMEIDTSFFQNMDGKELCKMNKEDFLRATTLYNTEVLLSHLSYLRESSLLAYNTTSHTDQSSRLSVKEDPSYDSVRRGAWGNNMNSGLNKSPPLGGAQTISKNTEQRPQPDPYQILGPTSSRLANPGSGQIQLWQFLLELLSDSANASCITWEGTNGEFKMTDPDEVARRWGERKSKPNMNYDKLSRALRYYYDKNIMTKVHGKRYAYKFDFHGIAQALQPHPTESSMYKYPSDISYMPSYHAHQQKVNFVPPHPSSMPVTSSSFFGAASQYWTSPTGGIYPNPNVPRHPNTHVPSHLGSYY
# How it was run: (§1)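 Binding signal is given per hexamer as its read frequency for a factor divided by its frequency in the tag-only sample. GST-fused human transcription factors were expressed in yeast, captured on glutathione beads, barcoded with DNA and pooled with that sample, then incubated with 200 nmole of a 16-mer random double-stranded DNA library in Tris/NaCl/DTT/glycerol buffer for 30 min at room temperature. The pools were then washed, crosslinked, proximity-ligated, amplified by PCR and sequenced on an Illumina NextSeq500.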
# ELK1 = target: T2, ELK1 (Homo sapiens, UniProt P19419 1-428); settings: protein: recombinant; tags: N-terminal GST; dsDNA, one strand shown
# T2 sequence: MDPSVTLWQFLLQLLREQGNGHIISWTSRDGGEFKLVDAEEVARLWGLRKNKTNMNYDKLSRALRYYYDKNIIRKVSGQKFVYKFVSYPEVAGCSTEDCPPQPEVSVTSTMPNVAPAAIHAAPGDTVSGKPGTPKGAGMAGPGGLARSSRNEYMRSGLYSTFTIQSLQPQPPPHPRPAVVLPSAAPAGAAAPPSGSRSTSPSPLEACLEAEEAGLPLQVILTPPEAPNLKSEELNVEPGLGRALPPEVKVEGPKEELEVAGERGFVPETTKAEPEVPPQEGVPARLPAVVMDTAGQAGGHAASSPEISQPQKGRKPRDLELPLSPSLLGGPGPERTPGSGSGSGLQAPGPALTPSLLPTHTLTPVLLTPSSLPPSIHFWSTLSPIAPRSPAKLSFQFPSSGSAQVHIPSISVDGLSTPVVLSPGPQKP
# How it was run: as §1
# GABPA = target: T3, GABPA (Homo sapiens, UniProt Q06546 1-454); settings: protein: recombinant; tags: N-terminal GST; dsDNA, one strand shown
# T3 sequence: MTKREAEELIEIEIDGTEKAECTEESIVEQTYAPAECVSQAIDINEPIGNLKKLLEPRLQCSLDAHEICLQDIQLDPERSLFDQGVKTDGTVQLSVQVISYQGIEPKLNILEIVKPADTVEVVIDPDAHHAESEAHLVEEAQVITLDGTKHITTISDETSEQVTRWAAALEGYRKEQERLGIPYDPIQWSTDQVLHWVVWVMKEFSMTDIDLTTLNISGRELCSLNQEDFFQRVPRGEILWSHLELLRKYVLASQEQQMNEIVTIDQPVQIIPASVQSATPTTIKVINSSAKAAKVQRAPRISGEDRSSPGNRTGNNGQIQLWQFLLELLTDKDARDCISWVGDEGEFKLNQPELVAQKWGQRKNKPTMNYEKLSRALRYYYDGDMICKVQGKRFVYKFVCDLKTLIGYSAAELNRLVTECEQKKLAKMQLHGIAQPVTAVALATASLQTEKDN
# How it was run: as §1
# ERG = target: T4, ERG (Homo sapiens, UniProt P11308 1-479); settings: protein: recombinant; tags: N-terminal GST; dsDNA, one strand shown
# T4 sequence: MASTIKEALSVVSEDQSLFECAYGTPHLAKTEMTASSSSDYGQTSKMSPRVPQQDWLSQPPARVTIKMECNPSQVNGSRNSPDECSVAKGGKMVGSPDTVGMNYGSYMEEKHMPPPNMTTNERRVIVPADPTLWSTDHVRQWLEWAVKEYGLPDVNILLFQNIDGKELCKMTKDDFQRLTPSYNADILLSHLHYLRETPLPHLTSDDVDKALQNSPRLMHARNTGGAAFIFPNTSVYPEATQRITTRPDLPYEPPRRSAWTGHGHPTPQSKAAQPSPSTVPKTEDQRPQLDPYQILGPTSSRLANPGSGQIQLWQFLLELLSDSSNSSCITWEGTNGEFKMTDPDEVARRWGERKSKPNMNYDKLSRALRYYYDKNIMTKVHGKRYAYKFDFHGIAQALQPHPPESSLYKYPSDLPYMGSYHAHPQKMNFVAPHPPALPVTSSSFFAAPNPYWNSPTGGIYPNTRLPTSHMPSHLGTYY
# How it was run: as §1
# ELF1 = ELF1 (Homo sapiens, UniProt P32519 1-619); settings: protein: recombinant; tags: N-terminal GST; dsDNA, one strand shown
# How it was run: as §1
# EHF = target: T5, EHF (Homo sapiens, UniProt Q9NZC4 1-300); settings: protein: recombinant; tags: N-terminal GST; dsDNA, one strand shown
# T5 sequence: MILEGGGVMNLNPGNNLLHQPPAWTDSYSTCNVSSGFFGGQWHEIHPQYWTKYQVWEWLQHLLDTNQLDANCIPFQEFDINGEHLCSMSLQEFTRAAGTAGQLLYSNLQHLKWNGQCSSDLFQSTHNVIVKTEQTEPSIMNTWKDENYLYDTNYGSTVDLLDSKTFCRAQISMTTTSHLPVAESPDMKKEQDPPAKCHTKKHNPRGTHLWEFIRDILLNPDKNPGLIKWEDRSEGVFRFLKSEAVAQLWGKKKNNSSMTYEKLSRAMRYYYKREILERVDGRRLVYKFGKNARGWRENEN
# How it was run: as §1
# SPI1 = SPI1 (Homo sapiens, UniProt P17947 1-270); settings: protein: recombinant; tags: N-terminal GST; dsDNA, one strand shown
# How it was run: as §1
# SPIB = SPIB (Homo sapiens, UniProt Q01892 1-262); settings: protein: recombinant; tags: N-terminal GST; dsDNA, one strand shown
# How it was run: as §1
# ELK3 = target: T6, ELK3 (Homo sapiens, UniProt P41970 1-407); settings: protein: recombinant; tags: N-terminal GST; dsDNA, one strand shown
# T6 sequence: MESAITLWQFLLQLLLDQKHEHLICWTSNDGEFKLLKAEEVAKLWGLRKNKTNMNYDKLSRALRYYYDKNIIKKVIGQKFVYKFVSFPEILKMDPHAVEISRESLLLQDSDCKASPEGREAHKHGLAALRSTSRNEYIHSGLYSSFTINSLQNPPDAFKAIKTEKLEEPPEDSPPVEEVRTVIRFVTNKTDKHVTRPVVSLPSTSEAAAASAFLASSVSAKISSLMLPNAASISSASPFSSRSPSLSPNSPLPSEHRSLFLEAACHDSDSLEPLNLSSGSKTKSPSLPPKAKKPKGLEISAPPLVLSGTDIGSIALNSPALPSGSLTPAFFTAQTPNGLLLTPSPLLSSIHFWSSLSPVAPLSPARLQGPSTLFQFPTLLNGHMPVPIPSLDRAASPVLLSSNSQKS
# How it was run: as §1
# FEV = target: T7, FEV (Homo sapiens, UniProt Q99581 1-238); settings: protein: recombinant; tags: N-terminal GST; dsDNA, one strand shown
# T7 sequence: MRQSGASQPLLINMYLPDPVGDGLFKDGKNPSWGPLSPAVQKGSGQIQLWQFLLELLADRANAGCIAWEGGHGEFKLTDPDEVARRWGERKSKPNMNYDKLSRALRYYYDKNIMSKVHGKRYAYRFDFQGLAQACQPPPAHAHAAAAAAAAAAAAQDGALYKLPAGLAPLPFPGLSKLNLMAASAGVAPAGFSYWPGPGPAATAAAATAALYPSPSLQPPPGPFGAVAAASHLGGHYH
# How it was run: as §1
# ETV5 = ETV5 (Homo sapiens, UniProt P41161 1-510); settings: protein: recombinant; tags: N-terminal GST; dsDNA, one strand shown
# How it was run: as §1
# HSF1 = HSF1 (Homo sapiens, UniProt Q00613 1-529); settings: protein: recombinant; tags: N-terminal GST; chain copies: 3; dsDNA, one strand shown
# How it was run: as §1
# SPIC = target: T8, SPIC (Homo sapiens, UniProt Q8N5J4 1-248); settings: protein: recombinant; tags: N-terminal GST; dsDNA, one strand shown
# T8 sequence: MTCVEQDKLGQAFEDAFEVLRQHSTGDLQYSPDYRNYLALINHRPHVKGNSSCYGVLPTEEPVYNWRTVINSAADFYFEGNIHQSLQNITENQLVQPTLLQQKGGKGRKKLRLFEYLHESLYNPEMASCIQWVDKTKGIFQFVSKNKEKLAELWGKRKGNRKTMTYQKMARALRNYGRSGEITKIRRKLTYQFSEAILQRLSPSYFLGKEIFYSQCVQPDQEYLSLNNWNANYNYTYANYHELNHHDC
# How it was run: as §1
# ELF4 = ELF4 (Homo sapiens, UniProt Q99607 1-663); settings: protein: recombinant; tags: N-terminal GST; dsDNA, one strand shown
# How it was run: as §1
# ELK4 = target: T9, ELK4 (Homo sapiens, UniProt P28324-2 1-405); settings: protein: recombinant; tags: N-terminal GST; dsDNA, one strand shown
# T9 sequence: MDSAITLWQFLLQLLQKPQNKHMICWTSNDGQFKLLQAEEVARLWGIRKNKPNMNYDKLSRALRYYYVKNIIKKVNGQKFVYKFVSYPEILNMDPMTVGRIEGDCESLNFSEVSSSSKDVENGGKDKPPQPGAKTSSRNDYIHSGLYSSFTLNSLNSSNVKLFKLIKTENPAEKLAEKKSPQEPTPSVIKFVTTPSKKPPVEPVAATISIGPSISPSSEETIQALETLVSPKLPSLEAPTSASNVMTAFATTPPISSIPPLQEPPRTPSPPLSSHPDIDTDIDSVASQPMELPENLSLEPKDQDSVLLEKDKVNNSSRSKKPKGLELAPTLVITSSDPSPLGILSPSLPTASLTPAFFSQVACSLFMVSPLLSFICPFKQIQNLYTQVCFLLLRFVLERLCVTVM
# How it was run: as §1
# ETV2 = target: T10, ETV2 (Homo sapiens, UniProt O00321 1-342); settings: protein: recombinant; tags: N-terminal GST; dsDNA, one strand shown
# T10 sequence: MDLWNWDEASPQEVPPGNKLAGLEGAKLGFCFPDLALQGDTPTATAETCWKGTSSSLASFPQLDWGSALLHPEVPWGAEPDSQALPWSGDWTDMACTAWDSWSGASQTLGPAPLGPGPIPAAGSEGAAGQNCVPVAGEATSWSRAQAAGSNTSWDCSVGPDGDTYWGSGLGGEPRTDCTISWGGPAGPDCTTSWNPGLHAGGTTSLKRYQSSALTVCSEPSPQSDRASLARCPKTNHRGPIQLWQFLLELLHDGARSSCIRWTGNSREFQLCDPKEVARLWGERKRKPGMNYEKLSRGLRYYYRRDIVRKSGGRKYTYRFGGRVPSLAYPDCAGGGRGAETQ
# How it was run: as §1
# ELF3 = target: T11, ELF3 (Homo sapiens, UniProt P78545 1-371); settings: protein: recombinant; tags: N-terminal GST; dsDNA, one strand shown
# T11 sequence: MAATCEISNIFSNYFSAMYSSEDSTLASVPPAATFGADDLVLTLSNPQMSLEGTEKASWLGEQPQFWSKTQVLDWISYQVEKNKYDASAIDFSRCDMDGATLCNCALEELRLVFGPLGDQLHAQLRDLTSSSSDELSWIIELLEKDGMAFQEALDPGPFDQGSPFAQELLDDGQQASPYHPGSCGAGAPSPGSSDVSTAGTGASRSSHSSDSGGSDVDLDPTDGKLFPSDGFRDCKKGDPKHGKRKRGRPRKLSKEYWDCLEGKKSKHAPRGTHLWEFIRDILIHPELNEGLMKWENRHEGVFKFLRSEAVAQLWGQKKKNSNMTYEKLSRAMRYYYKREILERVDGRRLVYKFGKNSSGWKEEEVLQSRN
# How it was run: as §1
# CRX = CRX (Homo sapiens, UniProt O43186 1-299); settings: protein: recombinant; tags: N-terminal GST; dsDNA, one strand shown
# How it was run: as §1
# ETV1 = ETV1 (Homo sapiens, UniProt P50549 1-477); settings: protein: recombinant; tags: N-terminal GST; dsDNA, one strand shown
# How it was run: as §1
# Chain of HSF1 (Q00613 whole entry): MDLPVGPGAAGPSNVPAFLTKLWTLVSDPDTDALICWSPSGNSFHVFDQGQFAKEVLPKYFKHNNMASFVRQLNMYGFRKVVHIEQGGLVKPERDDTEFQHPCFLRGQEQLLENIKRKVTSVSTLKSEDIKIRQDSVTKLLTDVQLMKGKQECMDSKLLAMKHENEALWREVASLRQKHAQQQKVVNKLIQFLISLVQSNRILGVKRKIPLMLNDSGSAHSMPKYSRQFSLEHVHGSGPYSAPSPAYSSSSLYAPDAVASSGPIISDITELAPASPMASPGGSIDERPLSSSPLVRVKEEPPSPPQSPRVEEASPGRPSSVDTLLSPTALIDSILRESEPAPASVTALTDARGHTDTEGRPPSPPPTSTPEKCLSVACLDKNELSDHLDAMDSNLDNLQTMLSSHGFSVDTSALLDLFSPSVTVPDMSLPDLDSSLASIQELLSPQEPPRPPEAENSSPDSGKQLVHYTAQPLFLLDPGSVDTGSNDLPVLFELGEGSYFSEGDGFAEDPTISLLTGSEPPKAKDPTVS
# Chain of CRX (O43186 whole entry): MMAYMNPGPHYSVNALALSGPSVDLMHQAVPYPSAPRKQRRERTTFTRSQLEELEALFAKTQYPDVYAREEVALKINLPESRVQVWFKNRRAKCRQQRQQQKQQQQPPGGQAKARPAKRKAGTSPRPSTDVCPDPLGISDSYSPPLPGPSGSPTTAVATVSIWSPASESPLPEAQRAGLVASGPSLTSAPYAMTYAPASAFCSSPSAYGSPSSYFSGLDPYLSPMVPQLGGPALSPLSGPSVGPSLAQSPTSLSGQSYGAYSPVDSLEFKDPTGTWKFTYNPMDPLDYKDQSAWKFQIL
# Chain of ETV5 (P41161 whole entry): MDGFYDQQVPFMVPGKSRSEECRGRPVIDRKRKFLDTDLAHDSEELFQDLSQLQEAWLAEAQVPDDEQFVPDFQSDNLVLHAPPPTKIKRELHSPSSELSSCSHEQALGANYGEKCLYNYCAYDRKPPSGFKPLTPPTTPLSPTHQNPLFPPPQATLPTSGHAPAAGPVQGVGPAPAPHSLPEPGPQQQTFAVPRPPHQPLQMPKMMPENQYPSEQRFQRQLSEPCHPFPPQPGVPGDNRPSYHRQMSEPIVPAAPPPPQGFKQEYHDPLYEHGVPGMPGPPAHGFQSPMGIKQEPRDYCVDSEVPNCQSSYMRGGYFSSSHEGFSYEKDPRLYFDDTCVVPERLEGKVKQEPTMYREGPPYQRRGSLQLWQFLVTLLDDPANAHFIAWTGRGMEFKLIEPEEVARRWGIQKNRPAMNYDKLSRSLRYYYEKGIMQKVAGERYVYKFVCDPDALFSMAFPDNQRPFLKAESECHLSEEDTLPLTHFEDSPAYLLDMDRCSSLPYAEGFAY
# Chain of ETV1 (P50549 whole entry): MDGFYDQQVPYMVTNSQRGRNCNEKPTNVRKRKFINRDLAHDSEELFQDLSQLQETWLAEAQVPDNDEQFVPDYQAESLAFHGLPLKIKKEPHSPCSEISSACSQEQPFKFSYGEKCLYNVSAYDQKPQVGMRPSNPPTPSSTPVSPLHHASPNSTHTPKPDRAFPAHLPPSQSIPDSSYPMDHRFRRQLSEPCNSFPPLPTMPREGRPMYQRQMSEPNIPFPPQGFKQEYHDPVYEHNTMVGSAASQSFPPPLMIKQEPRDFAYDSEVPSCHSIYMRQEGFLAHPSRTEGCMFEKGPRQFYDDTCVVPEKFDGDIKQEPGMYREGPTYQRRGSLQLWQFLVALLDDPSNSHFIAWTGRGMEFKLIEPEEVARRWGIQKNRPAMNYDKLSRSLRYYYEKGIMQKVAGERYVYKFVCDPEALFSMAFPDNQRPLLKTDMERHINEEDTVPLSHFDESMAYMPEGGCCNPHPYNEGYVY
# Chain of SPIB (Q01892 whole entry): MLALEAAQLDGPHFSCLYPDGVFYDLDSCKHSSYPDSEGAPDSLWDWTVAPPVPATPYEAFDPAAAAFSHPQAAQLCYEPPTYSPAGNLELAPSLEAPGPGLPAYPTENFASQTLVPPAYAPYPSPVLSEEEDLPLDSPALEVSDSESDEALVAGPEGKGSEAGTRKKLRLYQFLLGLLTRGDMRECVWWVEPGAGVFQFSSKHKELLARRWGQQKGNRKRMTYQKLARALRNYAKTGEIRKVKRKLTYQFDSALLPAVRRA
# Chain of ELF4 (Q99607 whole entry): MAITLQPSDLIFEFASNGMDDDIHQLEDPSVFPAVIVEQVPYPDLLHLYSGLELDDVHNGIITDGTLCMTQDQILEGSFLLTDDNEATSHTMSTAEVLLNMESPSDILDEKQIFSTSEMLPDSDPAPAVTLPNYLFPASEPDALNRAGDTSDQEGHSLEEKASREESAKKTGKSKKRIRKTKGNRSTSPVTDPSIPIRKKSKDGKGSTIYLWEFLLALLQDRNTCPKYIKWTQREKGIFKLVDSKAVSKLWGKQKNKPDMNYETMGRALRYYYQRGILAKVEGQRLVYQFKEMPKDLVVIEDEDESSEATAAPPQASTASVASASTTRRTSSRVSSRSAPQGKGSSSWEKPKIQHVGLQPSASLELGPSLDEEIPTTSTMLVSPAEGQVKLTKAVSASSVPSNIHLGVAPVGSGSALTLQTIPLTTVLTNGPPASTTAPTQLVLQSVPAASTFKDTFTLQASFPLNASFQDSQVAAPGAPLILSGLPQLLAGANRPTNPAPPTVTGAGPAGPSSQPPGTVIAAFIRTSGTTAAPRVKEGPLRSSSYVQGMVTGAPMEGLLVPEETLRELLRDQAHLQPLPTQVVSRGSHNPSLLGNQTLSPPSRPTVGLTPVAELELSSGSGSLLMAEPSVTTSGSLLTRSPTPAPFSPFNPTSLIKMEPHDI
# Chain of ELF1 (P32519 whole entry): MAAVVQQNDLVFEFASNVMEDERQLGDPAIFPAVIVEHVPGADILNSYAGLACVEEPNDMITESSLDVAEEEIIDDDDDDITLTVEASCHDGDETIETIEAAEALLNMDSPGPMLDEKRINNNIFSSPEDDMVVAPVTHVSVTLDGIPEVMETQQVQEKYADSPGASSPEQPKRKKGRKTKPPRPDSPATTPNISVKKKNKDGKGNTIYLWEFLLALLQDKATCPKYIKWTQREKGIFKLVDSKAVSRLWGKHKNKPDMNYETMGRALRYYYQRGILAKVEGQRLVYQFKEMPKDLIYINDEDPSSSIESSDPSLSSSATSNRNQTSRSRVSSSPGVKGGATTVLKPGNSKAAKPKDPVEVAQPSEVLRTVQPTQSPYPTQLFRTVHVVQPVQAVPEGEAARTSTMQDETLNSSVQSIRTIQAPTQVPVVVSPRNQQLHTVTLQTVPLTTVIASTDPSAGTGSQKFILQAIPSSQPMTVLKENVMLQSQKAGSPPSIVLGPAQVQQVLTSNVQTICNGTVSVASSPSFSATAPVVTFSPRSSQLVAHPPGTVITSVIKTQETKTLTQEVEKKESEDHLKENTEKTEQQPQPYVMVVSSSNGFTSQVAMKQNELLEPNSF
sequence,measurement,setting,value
AAATTG,binding signal,FLI1,"1.2 fold enrichment (6-mer frequency, TF over GST control)"
same,binding signal,ELK1,"1.23 fold enrichment (6-mer frequency, TF over GST control)"
same,binding signal,GABPA,"1.26 fold enrichment (6-mer frequency, TF over GST control)"
same,binding signal,ERG,"1.23 fold enrichment (6-mer frequency, TF over GST control)"
same,binding signal,ELF1,"1.22 fold enrichment (6-mer frequency, TF over GST control)"
same,binding signal,EHF,"1.28 fold enrichment (6-mer frequency, TF over GST control)"
same,binding signal,SPI1,"1.26 fold enrichment (6-mer frequency, TF over GST control)"
same,binding signal,SPIB,"1.25 fold enrichment (6-mer frequency, TF over GST control)"
same,binding signal,ELK3,"1.22 fold enrichment (6-mer frequency, TF over GST control)"
same,binding signal,FEV,"1.22 fold enrichment (6-mer frequency, TF over GST control)"
same,binding signal,ETV5,"1.26 fold enrichment (6-mer frequency, TF over GST control)"
same,binding signal,HSF1,"1.16 fold enrichment (6-mer frequency, TF over GST control)"
same,binding signal,SPIC,"1.16 fold enrichment (6-mer frequency, TF over GST control)"
same,binding signal,ELF4,"1.27 fold enrichment (6-mer frequency, TF over GST control)"
same,binding signal,ELK4,"1.2 fold enrichment (6-mer frequency, TF over GST control)"
same,binding signal,ETV2,"1.21 fold enrichment (6-mer frequency, TF over GST control)"
same,binding signal,ELF3,"1.33 fold enrichment (6-mer frequency, TF over GST control)"
same,binding signal,CRX,"1.05 fold enrichment (6-mer frequency, TF over GST control)"
same,binding signal,ETV1,"1.21 fold enrichment (6-mer frequency, TF over GST control)"

# — article PMC7862700, “An all-to-all approach to the identification of sequence-specific readers for epigenetic DNA modifications on cytosine”
